This test has as its system HIV-1 nucleocapsid protein NCp7 (binding to TG oligonucleotide). As to the kind of experiment: HIV Nucleocapsid (AID 346).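 Also: potency is for inhibitors that block NC binding and lower polarization.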 As to conditions: HIV-1 NC / fluorescein-TGTGTGTG probe, fluorescence polarization. The gist of the method:
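Fluorescence polarization binding of 100 nM HIV-1 NC to 10 nM fluorescein-labelled TG4xF oligonucleotide. Buffer was Hepes pH 7.5 with 250mM NaCl, 1uM ZnCl2, TCEP and 2-mercaptoethanol. Compounds were incubated 1 hr at room temperature before the read.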

A number with no mark means an inactive call. No rule for the calls is given here.
Potency is read from the fitted curve at half-maximal effect.

With `Cc1noc(C)c1-c1nc(NCc2ccccc2)c2ccccc2n1`, the Potency was greater than 20 µM.
As for `CN(Cc1ccco1)c1ccnc(-c2cccc(C#N)c2)n1`, the Potency was greater than 20 µM.
Turning to `c1ncc(-c2ccc3c(c2)OCO3)c(NCCc2cnc[nH]2)n1`, the Potency is greater than 20 µM.
For the molecule `O=S(=O)(c1ccccc1)N1CCC2(CC1)CN(C(c1ccccc1)c1ccccc1)C2`, the Potency is greater than 20 µM.
`COCC(=O)N1CCC2(CC1)CCN(C(=O)Nc1cccc(C#N)c1)CC2`: the Potency is greater than 20 µM.
`COc1cccc(-c2ccc3ncnc(NCc4ccc(OC)cc4OC)c3c2)c1`: the Potency is greater than 20 µM.
Take `COCCn1c(=O)c(-c2cn(C)c3ccccc23)nc2cnc(N3CCNCC3)nc21`: the Potency is greater than 20 µM.
As for `COc1ncc2ncc(=O)n(C3CC3)c2n1`, the Potency is greater than 20 µM.
With `COc1cccc(-c2nccc(NC3CCNCC3)n2)c1` the figure was greater than 20 µM.
In the case of `Cc1noc(C)c1-c1nccc(NCc2cccnc2)n1`, the Potency is greater than 20 µM.
The figure for `Cc1noc(C)c1-c1ccc2ncnc(N3CCC(C(=O)O)CC3)c2c1` is greater than 20 µM.
Turning to `O=c1c(-c2ccc(F)cc2)nc2cnc(Oc3ccccc3)nc2n1C[C@H]1CCCO1`, the Potency was greater than 20 µM.
The figure for `c1ccc(CNc2ncnc3ccc(-c4cccnc4)cc23)cc1` is greater than 20 µM.
The figure for `COCCNc1nc(-c2ccccc2C)nc2ccccc12` is greater than 20 µM; for `COCCNc1cc(-c2ccccc2C(F)(F)F)ncn1` it is greater than 20 µM.
In the case of `COc1ccc2[nH]cc(CCNc3cc(-c4c(C)noc4C)ncn3)c2c1`, the Potency was greater than 20 µM.
On to `COCCNc1ncncc1-c1ccccc1OC`, for which the Potency is greater than 20 µM.
`Cc1cnc(CNc2ccnc(-c3ccccc3Cl)n2)cn1`: the Potency was greater than 20 µM.
Turning to `CC(=O)NCCNc1ccnc(-c2ccccc2C)n1`, the Potency is greater than 20 µM.
For `CS(=O)(=O)N1CCC2(CC1)CN(c1ccccc1)C2`, the Potency is greater than 20 µM.
On to `Cn1cccc1C(=O)N1CCC[C@@]2(CCN(Cc3ccc(C#N)cc3)C2)C1`, for which the Potency is greater than 20 µM.
Regarding `O=C(c1ccco1)N1CCC[C@@]2(CCN(c3cccc(-c4ccccc4)c3)C2)C1`, the Potency was greater than 20 µM.
The figure for `COc1ccc(Oc2ncc3nc(C)c(=O)n(Cc4cccs4)c3n2)cc1` is greater than 20 µM; for `COc1ccccc1CCn1c(=O)c(C)nc2cncnc21` it is greater than 20 µM.
`COCCNc1ncnc2ccc(-c3cccc(OC)c3)cc12`: the Potency was greater than 20 µM.
With `O=C(Nc1ccccc1)N1CC2(CCN(C(=O)c3ccncc3)CC2)C1` the figure was greater than 20 µM; with `COc1ccc(CNc2cc(-c3ccccc3OC)ncn2)c(OC)c1`, greater than 20 µM.
With `O=C(c1ccco1)N1CCC[C@@]2(CCN(c3ncccn3)C2)C1` the figure was greater than 20 µM; with `CN(C)c1ccc(-c2nc(NC3CCNCC3)c3ccccc3n2)cc1`, greater than 20 µM.
The figure for `O=C(c1ccncc1)N1CCC2(CCN(Cc3ccncc3)CC2)CC1` is greater than 20 µM; for `O=c1c(-c2cc(F)cc(F)c2)nc2cncnc2n1Cc1ccccc1Cl` it is greater than 20 µM; for `Cc1cnc(CNc2cc(-c3ccoc3)ncn2)cn1` it is greater than 20 µM.
With `COc1ccc(CNc2nc(-c3c(C)noc3C)nc3ccccc23)c(OC)c1`, the Potency is greater than 20 µM.
Turning to `Cc1noc(C)c1-c1cncnc1N(C)Cc1ccco1`, the Potency was greater than 20 µM.
As for `O=C(c1ccncc1)N1CCC2(CC1)CN(c1cccc(-c3ccccc3)c1)C2`, the Potency is greater than 20 µM.
As to `O=S(=O)(c1ccccc1)N1CCC[C@@]2(CCN(Cc3ccccc3)C2)C1`, the Potency is greater than 20 µM.
For `COc1ccc(Oc2ncc3nc(-c4ccc(OC)cc4)c(=O)n(C4CC4)c3n2)cc1`, the Potency is greater than 20 µM.
With `COc1ccc(NC(=O)N2CCC3(CC2)CCN(C(=O)c2cccn2C)CC3)cc1` the figure was greater than 20 µM.
`CC(=O)N1CCC2(CCCN(Cc3nccs3)C2)CC1`: the Potency is greater than 20 µM.
For the molecule `Cn1cc(-c2nc3cnc(Oc4cccc(Cl)c4)nc3n(CCC#N)c2=O)c2ccccc21`, the Potency was greater than 20 µM.
Consider `COCC(=O)N1CCC2(CC1)CN(c1ccccn1)C2`, for which the Potency was greater than 20 µM.
The figure for `COCCNc1cc(-c2ccccc2C)ncn1` is greater than 20 µM; for `CN1CCN(c2ncc3nc(-c4ccccc4)c(=O)n(Cc4cccs4)c3n2)CC1` it is greater than 20 µM.
Consider `Cc1noc(C)c1-c1cc(Nc2ccc(F)cc2)ncn1`, for which the Potency is greater than 20 µM.
For `Cc1ccccc1-c1ccc2ncnc(N(C)Cc3ccco3)c2c1`, the Potency is greater than 20 µM.
For `Cc1noc(C)c1-c1cc(NC2CCNCC2)ncn1`, the Potency is greater than 20 µM.
Consider `COc1ccc(CNc2ncnc3ccc(-c4ccoc4)cc23)c(OC)c1`, for which the Potency was greater than 20 µM.
With `COCCn1c(=O)c(-c2ccc(F)cc2)nc2cnc(Oc3ccccc3)nc21` the figure was greater than 20 µM.
In the case of `O=C(Nc1ccccc1)N1CC[C@@]2(CCCN(C(=O)c3cc(C(F)(F)F)cc(C(F)(F)F)c3)C2)C1`, the Potency was greater than 20 µM.
Consider `COc1ccc(-c2nc3cnc(Oc4ccccc4)nc3n(CCC#N)c2=O)cc1`, for which the Potency was 16.7 µM.
`CNc1ncncc1-c1ccccc1C(F)(F)F`: the Potency is greater than 20 µM.
Regarding `COCCn1c(=O)c(CCc2ccccc2)nc2cnc(N3CCN(C)CC3)nc21`, the Potency is greater than 20 µM.
For `O=C(Oc1ccccc1)N1CCC2(CCCN(c3ncccn3)C2)CC1`, the Potency is greater than 20 µM.
In the case of `COC(=O)N1CCC[C@@]2(CCN(C(c3ccccc3)c3ccccc3)C2)C1`, the Potency was greater than 20 µM.
For `CN(C)C(=O)c1ccc(-c2cncnc2Nc2ccccc2)cc1`, the Potency is greater than 20 µM.
As for `COc1ncc2nc(-c3cccs3)c(=O)n(Cc3ccc(F)cc3)c2n1`, the Potency is greater than 20 µM.
In the case of `COc1ccc(C(=O)N2CCC[C@@]3(CCN(C)C3)C2)cc1`, the Potency is greater than 20 µM.
For the molecule `Cc1noc(C)c1-c1nc(NC2CC2)c2ccccc2n1`, the Potency is greater than 20 µM.
In the case of `COc1ccccc1CNc1ncncc1-c1ccccc1OC`, the Potency was greater than 20 µM.
With `c1cncc(CNc2nc(-c3cccnc3)nc3ccccc23)c1`, the Potency was greater than 20 µM.
In the case of `Cc1cccc(CNc2ncnc3ccc(-c4cccc(NS(C)(=O)=O)c4)cc23)c1`, the Potency was greater than 20 µM.
Turning to `O=C(Oc1ccccc1)N1CCC2(CC1)CCN(c1cccc(-c3ccccc3)c1)CC2`, the Potency is greater than 20 µM.
Turning to `COc1ccc(CNc2cc(-c3cccc(C#N)c3)ncn2)c(OC)c1`, the Potency was greater than 20 µM.
With `O=C(c1cnccn1)N1CCC[C@@]2(CCN(c3ccccn3)C2)C1`, the Potency was greater than 20 µM.
Take `COc1ccc(C(=O)N2CCC3(CCCN(Cc4ccccc4OC)C3)CC2)cc1`: the Potency was greater than 20 µM.
With `COc1ccccc1CNc1ncnc2ccc(-c3ccccc3CN(C)C)cc12`, the Potency was greater than 20 µM.
Regarding `CC(=O)N1CCC2(CC1)CCN(c1ccc(-c3ccccc3)cc1)CC2`, the Potency is greater than 20 µM.
In the case of `Cn1cccc1C(=O)N1CCC2(CCCN(c3cccc(-c4ccccc4)c3)C2)CC1`, the Potency is greater than 20 µM.
For `COc1ccccc1CCn1c(=O)c(-c2cccc(Cl)c2)nc2cncnc21`, the Potency is greater than 20 µM.
With `CC(C)NC(=O)N1CC2(CCN(C(=O)c3ccncc3)CC2)C1`, the Potency was greater than 20 µM.
The figure for `CN(C)c1ncc2nc(-c3cc(F)cc(F)c3)c(=O)n(CCC#N)c2n1` is greater than 20 µM; for `O=C(c1ccncc1)N1CCC2(CCCN(c3ccccn3)C2)CC1` it is greater than 20 µM; for `COc1ccc(-n2c(=O)c(-c3ccc(F)cc3)nc3cncnc32)cc1` it is greater than 20 µM.
On to `CNc1nc(-c2ccc(N(C)C)cc2)nc2ccccc12`, for which the Potency was greater than 20 µM.
Regarding `CC(=O)N1CCC2(CCCN(c3ncccn3)C2)CC1`, the Potency was greater than 20 µM.
Consider `FC(F)(F)c1ccccc1-c1nc(NCc2cccnc2)c2ccccc2n1`, for which the Potency was greater than 20 µM.
Take `COCCn1c(=O)c(-c2ccccc2)nc2cnc(N3CCOCC3)nc21`: the Potency was greater than 20 µM.
On to `COc1ccccc1-c1nc(N(C)Cc2ccco2)c2ccccc2n1`, for which the Potency was greater than 20 µM.
The figure for `O=C(c1cc(C(F)(F)F)cc(C(F)(F)F)c1)N1CCC2(CCN(Cc3ccccc3)CC2)CC1` is greater than 20 µM; for `Cc1ccccc1-c1cc(Nc2ccc(F)cc2)ncn1` it is greater than 20 µM; for `FC(F)(F)c1ccccc1-c1nccc(-n2ccnc2)n1` it is greater than 20 µM.
Consider `O=c1c(-c2cccs2)nc2cnc(Oc3cccc(Cl)c3)nc2n1C1CC1`, for which the Potency is greater than 20 µM.
On to `O=C(Nc1cccc(F)c1)N1CCCC2(CCNCC2)C1`, for which the Potency was greater than 4 µM.
With `COCCn1c(=O)c(-c2ccc(F)cc2)nc2cnc(Oc3cccc(Cl)c3)nc21` the figure was greater than 20 µM; with `COc1ccccc1CNc1cc(-c2cccc(NS(C)(=O)=O)c2)ncn1`, greater than 20 µM; with `CN(C)Cc1ccccc1-c1ccc2ncnc(N3CCOCC3)c2c1`, greater than 20 µM.
For the molecule `O=C(c1cccc(F)c1)N1CCC2(CCN(Cc3nccs3)CC2)CC1`, the Potency was greater than 20 µM.
`COc1ccccc1CN1CCC2(CC1)CCN(C(=O)c1csnn1)CC2`: the Potency is greater than 20 µM.
The figure for `O=C(c1cccc(F)c1)N1CCC2(CCCN(c3ccncc3)C2)CC1` is greater than 20 µM; for `CN(C)c1nc(-c2ccc3c(c2)OCO3)nc2ccccc12` it is greater than 20 µM.
On to `COc1cccc(Cn2c(=O)c(CCc3ccccc3)nc3cncnc32)c1`, for which the Potency was greater than 20 µM.
With `CN(C)C(=O)c1ccc(-c2nc(N(C)Cc3ccco3)c3ccccc3n2)cc1`, the Potency is greater than 20 µM.
As to `Cc1ccccc1-c1nc(NCCN2CCOCC2)c2ccccc2n1`, the Potency is greater than 20 µM.
For the molecule `Cc1noc(C)c1-c1nccc(NCc2ccccc2)n1`, the Potency is greater than 20 µM.
Consider `CCNc1ncc2nc(-c3ccc(Cl)cc3)c(=O)n(-c3ccc(OC)cc3)c2n1`, for which the Potency is greater than 4 µM.
Regarding `CC(=O)N1CCC2(CC1)CN(c1ccccn1)C2`, the Potency is greater than 20 µM.
On to `COc1ccc(NC(=O)N2CCC3(CC2)CCN(C(=O)c2cnccn2)CC3)cc1`, for which the Potency is greater than 20 µM.
In the case of `CC(=O)NCCNc1nc(-c2cccnc2)nc2ccccc12`, the Potency is greater than 20 µM.
The figure for `O=c1c(-c2ccc(F)cc2)nc2cnc(N3CCOCC3)nc2n1C1CC1` is greater than 20 µM.
Turning to `O=S(=O)(c1ccccc1)N1CCC2(CCN(Cc3ccncc3)CC2)CC1`, the Potency was greater than 20 µM.
With `COc1cccc(Nc2ncc3ncc(=O)n(C)c3n2)c1`, the Potency is greater than 20 µM.
Regarding `N#Cc1ccc(CN2CCC3(CC2)CCN(C(=O)c2cccc(F)c2)CC3)cc1`, the Potency was greater than 20 µM.
The figure for `O=c1cnc2cnc(Oc3ccccc3)nc2n1C1CC1` is greater than 20 µM; for `CS(=O)(=O)N1CCC[C@@]2(CCN(C(=O)Nc3ccccc3)C2)C1` it is greater than 20 µM; for `CN(C)c1ccc(-c2ccc3ncnc(N4CCNCC4)c3c2)cc1` it is greater than 20 µM.
Take `COc1ncc2nc(-c3cc(F)cc(F)c3)c(=O)n(C3CC3)c2n1`: the Potency is greater than 20 µM.
With `Cc1noc(C)c1C(=O)N1CCC2(CC1)CCN(C(c1ccccc1)c1ccccc1)CC2`, the Potency was greater than 20 µM.
With `COc1cccc(-c2cncnc2NCc2cnc(C)cn2)c1` the figure was greater than 20 µM.
Turning to `CN(C)Cc1ccccc1-c1nc(NCc2cccs2)c2ccccc2n1`, the Potency is greater than 20 µM.
For the molecule `O=C(Oc1ccccc1)N1CCC2(CC1)CCN(c1ccccn1)CC2`, the Potency is greater than 20 µM.
Consider `Clc1ccccc1-c1nc(NCc2cccnc2)c2ccccc2n1`, for which the Potency is greater than 20 µM.
For the molecule `COCC(=O)N1CCC2(CC1)CCN(c1cccc(-c3ccccc3)c1)CC2`, the Potency is greater than 20 µM.
For the molecule `COCC(=O)N1CCC2(CC1)CN(C(c1ccccc1)c1ccccc1)C2`, the Potency is greater than 20 µM.
With `Cn1cccc1C(=O)N1CCC2(CCCN(c3ccc(-c4ccccc4)cc3)C2)CC1` the figure was greater than 20 µM.
The figure for `COCCn1c(=O)c(-c2ccc(Cl)cc2)nc2cnc(Oc3ccc(OC)cc3)nc21` is greater than 20 µM.
With `COc1cccc(Cn2c(=O)cnc3cncnc32)c1` the figure was greater than 20 µM; with `c1cn(-c2ccnc(-c3ccc4c(c3)OCO4)n2)cn1`, greater than 20 µM.
Take `O=C(c1ccco1)N1CCC2(CCCN(c3cccc(-c4ccccc4)c3)C2)CC1`: the Potency was greater than 20 µM.
As for `COc1ccccc1CNc1ccnc(-c2ccc(N(C)C)cc2)n1`, the Potency is greater than 20 µM.
With `c1csc(CNc2nc(-c3ccoc3)nc3ccccc23)c1` the figure was greater than 20 µM.

These data come from PubChem BioAssay (NCATS).
